From PubChem BioAssay
The list is not random: actives were taken first. Their share in the collection is about 2.6%.
697 NFkB inh: inhibitors of PMA/ionomycin-induced NF-kB reporter, 697 cells, primary screen, B-cell NF-kB inhibitor project, cell-based, luminescence, uHTS; 697 B-cell NF-kB luciferase reporter, 16 h; inhibition, % at 4 µM; 330,000 compounds, 0.33% hits; in the data active = inhibition above about 35%
H9c2 protect: cardioprotection against H2O2-induced cell death, primary screen, uHTS, H9c2 cells, ATPLite luminescence | H9c2 cardiomyocytes, H2O2 injury protection, 2 h | protection from H2O2 cell death, % at 20 µM | 360,000 compounds, 0.63% hits | AID 588492, 2011;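 active = compounds giving at least 50% protection of heart cells from peroxide-induced death in the single-dose screen, raw or plate-pattern-corrected value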
Jurkat NFkB inh: inhibitors of induced NF-kB luciferase reporter, primary screen, TCR NF-kB activation inhibitor project, cell-based, luminescence, uHTS | AID 435003, 2010 | 330,000 compounds, 0.53% hits | inhibition, % at 4 µM | Jurkat, PMA/ionomycin-induced NF-kB luciferase reporter; in the data active = inhibition above about 50%
TAG inh: inhibitors of triacylglycerol accumulation, primary screen, cell-based, uHTS, fluorescence, H9c2; 230,000 compounds, 0.66% hits; AID 651582, 2012; inhibition, % at 12.5 µM; H9c2 cells, Nile Red lipid (TAG) fluorescence; cells loaded with 200 µM oleic acid;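 active = pattern-corrected inhibition of lipid staining of at least 50% with the nuclear-stain viability signal not falling by more than 50%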
Gli-Sufu antag: Gli-Sufu pathway antagonists, primary screen, luciferase luminescence, Sufu-KO-LIGHT cells, uHTS; Sufu-KO-LIGHT fibroblasts, Gli luciferase reporter luminescence; 340,000 compounds, 0.74% hits; inhibition, % at 5 µM; AID 588413, 2011;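 active = inhibition above about 55%, limit read from the data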
NR2F2 inh: NR2F2 transcriptional activity inhibitors, primary screen, cell-based, luciferase reporter, HEK293T, luminescence; COUP transcription factor 2 (Homo sapiens), P24468; HEK293T NGFI-A luciferase reporter; inhibition, % at 8.6 µM; 370,000 compounds, 0.7% hits; AID 686940, 2013;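 active = inhibition above a per-plate cutoff, mean inhibition of test wells between control levels plus 3 SD, cut at about 38% in these data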;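 note: cells cotransfected with COUP-TFII expression vector driving the NGFI-A reporter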
Target sequence (P24468 whole entry, looked up): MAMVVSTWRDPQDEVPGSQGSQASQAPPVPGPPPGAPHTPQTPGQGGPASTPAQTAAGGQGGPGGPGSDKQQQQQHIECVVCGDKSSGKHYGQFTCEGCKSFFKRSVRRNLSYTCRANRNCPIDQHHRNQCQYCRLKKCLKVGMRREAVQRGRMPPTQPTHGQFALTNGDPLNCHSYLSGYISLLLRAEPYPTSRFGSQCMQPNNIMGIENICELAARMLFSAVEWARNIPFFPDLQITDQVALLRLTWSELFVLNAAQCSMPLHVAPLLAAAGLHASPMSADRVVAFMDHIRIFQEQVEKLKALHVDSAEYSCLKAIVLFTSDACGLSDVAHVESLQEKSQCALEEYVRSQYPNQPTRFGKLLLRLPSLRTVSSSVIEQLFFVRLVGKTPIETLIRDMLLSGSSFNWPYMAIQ
Gal4-VP16 ctr: Gal4-VP16 luciferase reporter inhibitors, counter-screen for COUP-TFII antagonist project, cell-based, luminescence, HEK293 | shares compounds with NR2F2 inh | inhibition, % at 8.5 µM | 2,500 compounds, 25% hits | AID 687007, 2013; in the data active = inhibition above about 13%
COUP-TFII conf: NR2F2 transcriptional activity inhibitors, confirmation, cell-based, luciferase reporter, HEK293, triplicate | inhibition, % at 8.5 µM | shares compounds with NR2F2 inh | AID 687008, 2013 | HEK293 NGFI-A luciferase reporter, luminescence | 2,500 compounds, 45% hits;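 active = mean inhibition over three repeats above a set limit taken from the earlier primary screen, cut at about 38% in these data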
Of the large screens only hits and unclear results are named; the others gave an inactive call (follow-up assays come after a bar, where shown).

C[N+]1=C(N)NC2=C3CCCCC3ONC2C1 (configuration not stated)	none (no result: 697 NFkB inh, H9c2 protect, Jurkat NFkB inh, TAG inh, Gli-Sufu antag)
CCOC(=O)[C@]12Cc3cc(Cl)ccc3[C@H]1N(C1CCCCC1)C(=O)c1cc(OC)ccc12	NR2F2 inh 59 (no result: 697 NFkB inh, H9c2 protect, Jurkat NFkB inh, TAG inh, Gli-Sufu antag) | Gal4-VP16 ctr 53 | COUP-TFII conf 60
COC1CC2C=C(C)C=CC=CC(=O)NC(c3ccccc3)CC=CCCC(O)CC(=O)C2=C1O (configuration not stated)	NR2F2 inh 72 (no result: 697 NFkB inh, Jurkat NFkB inh, TAG inh, Gli-Sufu antag) | Gal4-VP16 ctr 50 | COUP-TFII conf 73
Cc1cc([N+](=O)[O-])c(Cl)cc1NC(=O)C(C)C	none (no result: TAG inh)
COCCNC(=O)N1[C@H]2CC[C@@H]1C(C(=O)OC)=C(c1ccc(-c3ccccc3)c(F)c1)C2	NR2F2 inh 49.7 | Gal4-VP16 ctr inactive | COUP-TFII conf inactive
Cc1ccc(Cn2nc(C(=O)Nc3ccc(Br)cc3)cc2C)cc1	NR2F2 inh 53.5 (no result: TAG inh) | Gal4-VP16 ctr inactive | COUP-TFII conf inactive
C=C(CC1CC(O)[C@]2(C)OC3CC4OC5C[C@]6(C)O[C@]7(C)CCC8OC9C[C@]%10(C)OC%11C(C)=CC(=O)OC%11CC%10OC9C[C@@H](C)C8OC7CC6O[C@]5(C)C/C=C\C4OC3CC2O1)C(=O)O (some centres not stated)	none
O=C(COC(=O)c1cc(Br)cc(Br)c1O)NC12CC3CC(CC(C3)C1)C2	none (no result: 697 NFkB inh, Jurkat NFkB inh, Gli-Sufu antag)
O=C(CN1C(=O)[C@@H](Cc2ccc(O)cc2)N=C(c2ccccc2)c2ccccc21)NC1CCCCC1	none (no result: 697 NFkB inh, H9c2 protect, Jurkat NFkB inh, TAG inh, Gli-Sufu antag)
NC(=O)c1c(Br)n(C2OC(CO)C(O)C2O)c2ncnc(N)c12 (configuration not stated)	none (no result: 697 NFkB inh, Jurkat NFkB inh)
CC(=O)OC1CC2OC3C=C(C)CCC3(C)C1(C)C21CO1 (configuration not stated)	NR2F2 inh 84.8 (no result: 697 NFkB inh, Jurkat NFkB inh, TAG inh, Gli-Sufu antag) | Gal4-VP16 ctr 16.6 | COUP-TFII conf 71.8
COC(=O)C1=C[C@H]([C@@H](C)[C@H](OC)c2ccccc2Br)[C@@H]2[C@H]1c1ccccc1N2C	none (no result: 697 NFkB inh, H9c2 protect, Jurkat NFkB inh, TAG inh, Gli-Sufu antag)
Cc1ccc(C(O)(C(=O)OC(C)C)C(O)c2ccc(F)cc2)cc1 (configuration not stated)	none (no result: 697 NFkB inh, H9c2 protect, Jurkat NFkB inh, TAG inh, Gli-Sufu antag)
C[C@@]12CC[C@@H](c3cc4c(cc3C1)OCO4)N2c1ccccc1	none (no result: 697 NFkB inh, H9c2 protect, Jurkat NFkB inh, TAG inh, Gli-Sufu antag)
COc1ccc([C@@H]2C[C@H]3[C@@H](CN2)CON3C)cc1	none (no result: 697 NFkB inh, H9c2 protect, Jurkat NFkB inh, TAG inh, Gli-Sufu antag)
NC(Cc1ccc(N(CCCl)CCCl)cc1)C(=O)O (configuration not stated)	none (no result: 697 NFkB inh, H9c2 protect, Jurkat NFkB inh, TAG inh, Gli-Sufu antag)
CC1=CC2OC3CC4OC(=O)C=CC=CC(C(C)O)OCC(O)C5(C)OC5C(=O)OCC2(CC1O)C4(C)C31CO1 (configuration not stated)	Gli-Sufu antag 88.3, NR2F2 inh 91.7 (no result: 697 NFkB inh, Jurkat NFkB inh) | Gal4-VP16 ctr 18.7 | COUP-TFII conf 89.3
COC(=O)C1=C(c2ccc(-c3ccccc3)c(F)c2)C[C@@H]2CC[C@H]1N2C(=O)N1CCOCC1	NR2F2 inh 70.6 | Gal4-VP16 ctr inactive | COUP-TFII conf inactive
COC(=O)c1ccc(NC(=O)CSc2nc3ccc(N4C(=O)C5C6C=CC(C6)C5C4=O)cc3s2)cc1 (configuration not stated)	NR2F2 inh 64 (no result: TAG inh) | Gal4-VP16 ctr inactive | COUP-TFII conf inactive
COC(=O)C1=C(c2ccc(-c3ccccc3)c(F)c2)C[C@@H]2CC[C@H]1N2C(=O)N1CCCCC1	NR2F2 inh 63.9 | Gal4-VP16 ctr 20.2 | COUP-TFII conf 53.6
C=Cc1cc(OC)c2c(c1)c(=O)oc1c2cc(OC)c2c(O)ccc(C3OC(C)C(O)C(C)(O)C3O)c21 (configuration not stated)	NR2F2 inh 59.3 (no result: 697 NFkB inh, Jurkat NFkB inh) | Gal4-VP16 ctr 24.2 | COUP-TFII conf inactive
CC1CC(C)(O)CC(C(O)CC2CC(=O)NC(=O)C2)C1=O (configuration not stated)	Gli-Sufu antag 83.8, NR2F2 inh 87.4 (no result: 697 NFkB inh, Jurkat NFkB inh) | Gal4-VP16 ctr inactive | COUP-TFII conf 75.2
C=CCN(CC#CCO)Cc1ccc(OC)cc1OC	none (no result: 697 NFkB inh, H9c2 protect, Jurkat NFkB inh, TAG inh, Gli-Sufu antag)
CN1CCN(c2ccc([N+](=O)[O-])c3no[n+]([O-])c23)CC1	Gli-Sufu antag 65.5, NR2F2 inh 98.0 (no result: 697 NFkB inh, Jurkat NFkB inh, TAG inh) | Gal4-VP16 ctr 96.0 | COUP-TFII conf 108.9
CCOC(=O)[C@]12Cc3ccc(C)cc3[C@H]1N(C1CCCCC1)C(=O)c1ccccc12	NR2F2 inh 50 (no result: 697 NFkB inh, H9c2 protect, Jurkat NFkB inh, TAG inh, Gli-Sufu antag) | Gal4-VP16 ctr 17 | COUP-TFII conf inactive
CO[C@H]1C=CCCC=CC(=O)O[C@H]([C@H](C)C(=O)CCCC2CC(=O)NC(=O)C2)C(C)=C[C@@H](C)[C@@H]1O	none (no result: 697 NFkB inh, H9c2 protect, Jurkat NFkB inh, TAG inh, Gli-Sufu antag)
CN(c1ccc(OCC(=O)N2CCN(C/C=C/c3ccccc3)CC2)cc1)S(=O)(=O)c1cccs1	NR2F2 inh 38 | Gal4-VP16 ctr inactive | COUP-TFII conf 38
CCC(c1nnnn1-c1ccc2c(c1)OCCO2)N1CCC2(CC1)C(=O)NCN2c1ccccc1 (configuration not stated)	none (no result: 697 NFkB inh, Jurkat NFkB inh, TAG inh, Gli-Sufu antag)
CC1=CC2OC3CC4OC(=O)C=CC=CC(=O)OCCC(C)C(O)C(=O)OCC2(CC1)C4(C)C31CO1 (configuration not stated)	H9c2 protect 56.8, Gli-Sufu antag 92.0, NR2F2 inh 90.0 (no result: 697 NFkB inh, Jurkat NFkB inh) | Gal4-VP16 ctr 16.6 | COUP-TFII conf 87.0
COc1ccc(-n2nnnc2C(c2cc3ccccc3o2)N2CCC(n3c(=O)[nH]c4ccccc43)CC2)cc1 (configuration not stated)	NR2F2 inh 98.9 (no result: 697 NFkB inh, Jurkat NFkB inh, TAG inh, Gli-Sufu antag) | Gal4-VP16 ctr inactive | COUP-TFII conf 60.3
CCOC(=O)[C@]12Cc3ccc(C)cc3[C@H]1N(C1CCCCC1)C(=O)c1cc(OC)ccc12	NR2F2 inh 52 (no result: 697 NFkB inh, H9c2 protect, Jurkat NFkB inh, TAG inh, Gli-Sufu antag) | Gal4-VP16 ctr 23 | COUP-TFII conf inactive
C=C(C=O)CC1CC(O)[C@]2(C)OC3CC4OC5C[C@]6(C)O[C@]7(C)CCC8OC9C[C@]%10(C)OC%11C(C)=CC(=O)OC%11CC%10OC9C[C@@H](C)C8OC7CC6O[C@]5(C)C/C=C\C4OC3CC2O1 (some centres not stated)	NR2F2 inh 75.7 (no result: 697 NFkB inh, H9c2 protect, Jurkat NFkB inh, TAG inh, Gli-Sufu antag) | Gal4-VP16 ctr inactive | COUP-TFII conf inactive
